Source: PubChem BioAssay (National Center for Advancing Translational Sciences (NCATS))
This excerpt belongs to a sample that is enriched for hits.
KDM5B inhibitor: inhibitors of human KDM5B histone demethylase; 2.6% of 220,000 active; KDM5B demethylase, FDH-coupled NADH fluorescence (FDH is formaldehyde dehydrogenase); Potency, µM (top dose mostly 57.7 µM), hits mostly inhibitors; Q9UGL1; active = well fitted inhibition curve with a large enough effect; note: nearly all actives have a fitted effect of over 70% in size
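Here, H3K4me3 peptide (12.5 µM in substrate mix) is demethylated by KDM5BΔAP, 200 nM final, after 10 min compound exposure. Formaldehyde product is coupled through FDH (0.25 U/mL in mix) to NADH fluorescence; 30-min ΔRFU feeds dose-response curves.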
Hits are given with their value; i = inactive.

SMILES | KDM5B inhibitor
COc1ccc(-c2cn(C)c(=O)n3cc(CN4CC[S+](=O)([O-])CC4)nc23)cn1 | i
CCN(c1ccccc1)S(=O)(=O)c1ccc(OC)c(NC(=O)c2nn(C)c(=O)c3ccccc23)c1 | i
Cc1ccc(S(=O)(=O)N2CC(C(=O)NC3CCCCC3)C3(CCOCC3)C2)cc1F (centres undefined) | i
CCOC(=O)C1=C(CN(CCOC)Cc2cccs2)NC(=O)NC1c1ccc(Cl)cc1 (centres undefined) | i
O=C(O)C(c1c[nH]c2cc(OCc3ccccc3)ccc12)N1CCN(Cc2cccnc2)CC1 (centres undefined) | i
CCCn1cc(C(=O)CSc2nnc(C)s2)c2ccccc21 | i
Cc1nc(CN2Cc3nc(-c4cnn(Cc5ccccc5)c4)ccc3OCC2=O)cs1 | i
CCc1ccccc1-n1c(N)c(C(=O)OC)sc1=S | i
C[C@]1(CO)[C@H]2Cc3sc(-c4ccccc4)nc3[C@@H](CC(=O)O)[C@]2(C)CC[C@H]1O | 32µM
CC(C)CNc1ccc2c(n1)C(C)(C(=O)NC1COC1)CN(Cc1ccccc1)C2 (centres undefined) | 32µM
Cc1noc(C)c1-c1cc(-c2ccccc2C(F)(F)F)cn2cncc12 | 40µM
N#C/C(=C\c1c[nH]c2ccccc12)C(=O)Nc1ccc(O)cc1 | i
COc1ccc(Nc2nc(N3CCOCC3)c3nccnc3n2)cc1OC | i
Cc1ncsc1CCC(=O)N(C)Cc1csc(-c2ccccc2)n1 | i
COc1ccc(CCc2nc3nccc(-c4ccsc4)n3n2)cc1 | i
CCCS(=O)(=O)N[C@@H]1CN(Cc2ccncc2)C[C@H]1CN(C)C | i
Cn1ncc2c(C(=O)NCc3ccc(F)cc3)cc(C(C)(C)C)nc21 | 44.7µM
CCCCNC(=O)c1nnn2cc(C)[nH]c(=O)c12 | i
COc1ccccc1-c1cc(C(=O)NCc2cccnc2)nn2cccc12 | i
CCn1c(=O)n(CCC(=O)Nc2ccccc2C)c2ccccc21 | i
Cc1cccc(NC(=S)NN=C2CCCC2)c1 | i
Cc1cccc(C(=O)N[C@@H]2CN(Cc3cccnc3)C[C@H]2CN(C)C)c1 | i
CCCCn1c(=O)[nH]c(=O)c2c1nc(COC(=O)/C=C/c1ccc(OCC#N)c(OC)c1)n2C | i
COc1ccc(CN2CCC(N3CCOC3=O)CC2)cc1 | i
COc1ccc(-c2cc(C[C@H]3CNCC[C@H]3CC(=O)NCCN3CCOCC3)no2)cc1 | i
SMILES | KDM5B inhibitor
O=C(CN1C2=NCCN2c2ccccc21)c1cccc(Br)c1 | i
COc1cccc(OCCn2c(C)nc3cc(C)c(C)cc32)c1 | i
CC(=O)NCc1ccc(-c2csc(Nc3cc(C)ccc3C)n2)o1 | i
Cc1ccc(NC(=O)c2cc(-c3ccncc3)nc3ccccc23)c(O)c1 | i
CC(C)CNc1ccc2c(n1)C(C)(C(=O)Nc1ccncc1)CN(Cc1ccccc1)C2 (centres undefined) | i
Cc1cccc(C(=O)Nc2nnc(C3CC(=O)N(c4cc(C)cc(C)c4)C3)s2)c1 (centres undefined) | i
CCCN1CCN(C(=O)Cn2nc(C)c3sc(-c4ccccc4)nc3c2=O)CC1 | 31.6µM
Cc1ccc(C(=O)c2sc(Nc3cccc(F)c3)nc2N)c(C)c1 | i
COCc1ccc2c(c1)c(OC(C)(C)C(=O)N1CC(O)C1)nn2CCC(C)C | 35µM
Cc1ccc(C)c(C(=O)NCc2ccco2)c1 | i
Cc1csc2nc(CSc3ccccc3NC(=O)COc3ccccc3Cl)cc(=O)n12 | i
O=C(NC(C(=O)Nc1ccccc1)C1CCN(C(=O)c2cccc(F)c2)CC1)c1ccc(F)cc1 (centres undefined) | i
COc1ccc(N2Cc3c(ncnc3N3CCOCC3)N(C)CC2=O)cc1 | i
COc1cccc(-c2cc(C(=O)NCCc3cnc[nH]3)c3c(c2)N(C)CCO3)c1OC | 28.2µM
CCOc1ccc(CNC(=O)c2ccc3oc(=O)n(Cc4ccccc4)c3c2)cc1 | i
Cn1nc(C(=O)Nc2ccc(OCC(N)=O)cc2)c2ccccc2c1=O | i
CCC(C)NC(=O)CSc1ncnc2ccccc12 (centres undefined) | i
Cc1cccc[n+]1Cc1ccccc1 | i
Oc1ccc(Cl)cc1C=NCc1ccc(C(F)(F)F)cc1 | i
COc1ccccc1Nc1ncc2c(n1)CN(C(=O)c1ccccc1)CCN2 | i
CN1CCN(c2ccc(NC(=O)COc3ccc(Br)cc3Br)cn2)CC1 | i
Cc1ncc2n1C(=O)N(C1CCN(Cc3ccncc3)CC1)C2 | 40µM
CN(C)CCCn1c(-c2cccc(OC(F)(F)C(F)F)c2)n[nH]c1=S | i
c1ccc(CCc2nnc3sc(-c4ccc5ccccc5n4)nn23)cc1 | i
Cc1cnn(C(C)c2nc(-c3cccnn3)no2)c1 (centres undefined) | i
SMILES | KDM5B inhibitor
CCC(=O)N1CCc2c(sc3ncnc(N)c23)C1 | 28µM
Cc1ccccc1CC(=O)N1CCC[C@H]1c1nc(-c2ccc(F)cc2)no1 | i
CC(=O)NC1(C)CCN(Cc2ccc(-c3ccc(N4CCOCC4)cc3)cc2)C1 (centres undefined) | 28µM
CCOC(=O)C1=C(CNc2ccc(C)c(Cl)c2)NC(=O)NC1c1ccc(Cl)cc1 (centres undefined) | i
CC(=O)N1CCN(c2nc3c(s2)CC(C(=O)NCc2ccc(C(C)C)cc2)CC3)CC1 (centres undefined) | i
Cc1ccc(C(=O)N(Cc2ccco2)Cc2ccco2)cc1 | i
N#Cc1ccc(N2CCC(C(=O)Nc3nc(C4CC4)cs3)CC2)nc1 | i
Cn1c(Oc2ccc(-c3ccc(Br)cc3)cc2)c(C#N)c(=O)n(C)c1=O | i
CC1CCN(C(=O)c2noc3c2CC(C(C)(C)C)CC3)CC1 (centres undefined) | i
CCOC(=O)c1oc2ccc(S(=O)(=O)NCC3Cn4cccc4C(=O)N3C)cc2c1C (centres undefined) | i
Cc1c(-c2cccc(Cl)c2)nc2ccccc2c1C(=O)NC1CCCC1 | i
Cc1ccc(C)c(Nc2nnc(-c3ccc(C)c(S(N)(=O)=O)c3)c3ccccc23)c1 | i
O=C(O)CN1CCOCC1 | i
COc1ccc(NC(=O)CSc2nc3c(=O)[nH]cnc3n2-c2ccc(C)cc2)cc1OC | i
CC(=O)c1csc(NC(=O)CN(C)S(=O)(=O)c2ccc(F)cc2)n1 | i
CCCCN(Cc1cc2ccccc2[nH]c1=O)C(=O)c1cc(OC)c(OC)c(OC)c1 | i
O=c1[nH]c2ccc(Br)cc2c(-c2ccccc2)c1CN1CCCCC1 | i
CCOc1ccc(N2C(=O)c3cccnc3C2Nc2ccc(C)cc2C)cc1 (centres undefined) | i
C=CCNC(=S)NNC(=O)Nc1ccccc1 | i
S=C(Nc1ccccc1)N[C@H]1CO[C@H]2[C@@H]1OC[C@@H]2Nc1nccc(-c2ccco2)n1 | 25.1µM
COc1ccc2[nH]c(C(=O)N[C@H]3COC[C@H]3Cc3cc(C)no3)c(C)c2c1 | 22.4µM
CCCc1noc(-c2cccn3c(CNC(=O)Cc4ccc(Cl)cc4)nnc23)n1 | 25.1µM
O=C(NCc1cccs1)c1cc(Br)cn2ccnc12 | 40µM
Cc1cccc(C(=O)NC(C)C(=O)OC(C)C(N)=O)c1 (centres undefined) | i
CNC(=O)N1CCc2c(sc3ncnc(NCCCOC)c23)C1 | i
O=C(Nc1ccccc1)[C@@H]1C[C@@H](c2ccc(F)cc2)N([S+](=O)([O-])c2ccccc2)C1 | i
O=C(O)C(=Cc1cccs1)C(=O)O | i
Cc1nc2nc(C)c(NC(=O)Nc3ccccc3C(F)(F)F)c(=O)n2[nH]1 | i
COc1ccc(OCC2(C)COc3ccc(C(=O)NCCN4CCOCC4)cc3N2)cc1 (centres undefined) | 35.5µM
CCC1CCCCN1C(=O)COC(=O)c1cnc2ccccc2n1 (centres undefined) | i
